Where “and” joins values, the source holds several entries; their conditions need not be identical. Identical values can stand only once. Results filed as inconclusive are left out. Calls of active or inactive are those of the source. Unless noted, calls follow the shape of the dose curve; as a rule, active = well fitted curve in the direction sought with a large enough effect in the repeat runs; inconclusive = weak or mixed curves; inactive = no such curve, though single readings can be large; an effect the other way counts as inactive or inconclusive.
How the values were obtained:
[1] = qHTS assay to identify small molecule agonists of the NFkB signaling pathway - cell viability counter screen (AID 1159515; calls by dose curve; also: nearly all actives have a fitted effect of over 55% in size; also: potency is read from the fitted curve at half-maximal effect)
Method in brief: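 5 hr compound treatment of NFkB-bla ME-180 cells (2,000/well, seeded overnight beforehand), followed by reporter substrate for 1.5 hr. CellTiter-Glo added afterward; luminescence after 30 min RT.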

[2] = qHTS assay to identify small molecule antagonists of the retinoid-related orphan receptor gamma (ROR-gamma) signaling pathway - cell viability counter screen (AID 1159520); also: nearly all actives have a fitted effect of over 50% in size; also: potency is read from the fitted curve at half-maximal effect
Method in brief: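 Cytotoxicity was read from cellular ATP (CellTiter-Glo luminescence) after 16 hr at 37 C with 1 uM doxycycline induction. The inducer was added 2 hr after compound transfer to Tet-on ROR gamma CHO cells.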

[3] = target: Nuclear receptor ROR-gamma (Homo sapiens) (UniProt P51449); assay: qHTS assay to identify small molecule antagonists of the retinoid-related orphan receptor gamma (ROR-gamma) signaling pathway (AID 1159521; also: nearly all actives have a fitted effect of over 50% in size; also: potency is read from the fitted curve at half-maximal effect)
Method in brief: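 Decreased RORE-driven luciferase luminescence indicates antagonism. Tet-on RORγ CHO cells received compound, then 1 uM final doxycycline 2 h later; signal read after 16 h incubation.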

[4] = qHTS assay to identify small molecule agonists of the AP-1 signaling pathway - cell viability counter screen (AID 1159525; calls by dose curve; also: nearly all actives have a fitted effect of over 55% in size; also: potency is read from the fitted curve at half-maximal effect)
Method in brief: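 Luminescent ATP readout (Cell Titer Glo, 30 min RT), normalised to DMSO and tetra n-octyl ammonium bromide controls. Cells were ME-180 AP-1-bla in 0.5% dialyzed FBS Opti-MEM, with a 5 h, 37 °C compound exposure.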

[5] = qHTS assay to identify small molecule antagonists of the retinoic acid receptor (RAR) signaling pathway (AID 1159552; also: nearly all actives have a fitted effect of over 50% in size; also: potency is read from the fitted curve at half-maximal effect)
Method in brief: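 C3RL4 RARE-luc cells, overnight plating; retinol 1 uM final added right after compound; 6 hr 37 C; luciferase read at 30 min RT.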

[6] = qHTS assay to identify small molecule antagonists of the estrogen related receptor signaling pathway with the pleiotropic PPARgamma coactivator (PGC) cell viability counter screen (AID 1224822; also: potency is read from the fitted curve at half-maximal effect)
Method in brief: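 Compounds in DMSO, with positive and negative controls, were applied to PGC/ERR cells (2,000/well) and left 17.5 h at 37 C before CellTiter-Fluor detection.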

[7] = qHTS assay to identify small molecule antagonists of the estrogen related receptor (ERR) signaling pathway from Tox21 library - cell viability counter screen (AID 1224834); also: nearly all actives have a fitted effect of over 30% in size; also: potency is read from the fitted curve at half-maximal effect
Method in brief: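 CellTiter-Fluor fluorescence measured; ERR cells; 17.5 h compound incubation at 37 C; 30 min reagent step.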

[8] = qHTS assay to identify small molecule agonists of the RXR signaling pathway - cell viability counter screen (AID 1159529); also: nearly all actives have a fitted effect of over 50% in size; also: potency is read from the fitted curve at half-maximal effect
Method in brief: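 In this parallel viability measure, GeneBLAzer RXR-alpha HEK 293T cells (2% charcoal-stripped FBS) were given a 5 hr preincubation, treated with compounds 16 hr at 37 C, and read by CellTiter-Glo luminescence.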

[9] = target: Luciferin 4-monooxygenase (Photinus pyralis) (UniProt P08659); assay: qHTS assay to identify small molecule inhibitors of firefly luciferase (AID 1224835); also: nearly all actives have a fitted effect of over 25% in size; also: potency is read from the fitted curve at half-maximal effect
Sequence of Luciferin 4-monooxygenase (Photinus pyralis) (P08659 whole entry, looked up): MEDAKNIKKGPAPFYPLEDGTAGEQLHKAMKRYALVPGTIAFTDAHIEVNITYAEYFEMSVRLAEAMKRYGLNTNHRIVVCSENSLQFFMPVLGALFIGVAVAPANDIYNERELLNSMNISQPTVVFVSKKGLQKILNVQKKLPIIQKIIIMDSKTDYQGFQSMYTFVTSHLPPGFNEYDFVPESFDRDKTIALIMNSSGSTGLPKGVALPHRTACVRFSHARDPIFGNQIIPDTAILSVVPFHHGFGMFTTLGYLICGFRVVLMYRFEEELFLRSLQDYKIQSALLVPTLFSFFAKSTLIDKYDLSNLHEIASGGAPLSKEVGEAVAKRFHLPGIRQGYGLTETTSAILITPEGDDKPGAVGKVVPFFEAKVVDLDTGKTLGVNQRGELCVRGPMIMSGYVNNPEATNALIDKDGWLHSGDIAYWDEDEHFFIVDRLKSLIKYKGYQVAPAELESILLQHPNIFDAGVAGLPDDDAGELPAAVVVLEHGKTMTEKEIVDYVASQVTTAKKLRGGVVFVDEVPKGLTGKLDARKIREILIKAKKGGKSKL
Method in brief: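 Inhibition of purified Photinus luciferase is measured by luminescence. Substrate levels (D-luciferin, ATP) sit at their KM values. Each compound is tested in a concentration series.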

[10] = qHTS assay to identify small molecule agonists of the AP-1 signaling pathway (AID 1159526; calls by dose curve)
[11] = qHTS assay to identify small molecule antagonists of the retinoid acid receptor (RAR) signaling pathway - cell viability counter screen (AID 1159551); also: nearly all actives have a fitted effect of over 35% in size; also: potency is read from the fitted curve at half-maximal effect
Method in brief: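 Seed C3RL4 cells; next day add compound, then retinol to 1 uM final; incubate 6 h at 37 C; add CellTiter-Glo; read luminescence after 30 min at RT.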

[12] = qHTS assay to identify small molecule agonists of the retinoic acid receptor (RAR) signaling pathway (AID 1159553); also: potency is read from the fitted curve at half-maximal effect
Method in brief: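 Activation of retinol signaling was monitored via a RARE luciferase reporter in C3RL4 cells. After 6 hr compound treatment at 37 C, detection reagent was added for 30 min at room temperature before luminescence reading.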

[13] = target: Retinoic acid receptor RXR-alpha (Homo sapiens) (UniProt P19793); assay: qHTS assay to identify small molecule agonists of the RXR signaling pathway (AID 1159527; calls by dose curve; also: nearly all actives have a fitted effect of over 35% in size)
Sequence of Retinoic acid receptor RXR-alpha (Homo sapiens) (P19793 whole entry, looked up): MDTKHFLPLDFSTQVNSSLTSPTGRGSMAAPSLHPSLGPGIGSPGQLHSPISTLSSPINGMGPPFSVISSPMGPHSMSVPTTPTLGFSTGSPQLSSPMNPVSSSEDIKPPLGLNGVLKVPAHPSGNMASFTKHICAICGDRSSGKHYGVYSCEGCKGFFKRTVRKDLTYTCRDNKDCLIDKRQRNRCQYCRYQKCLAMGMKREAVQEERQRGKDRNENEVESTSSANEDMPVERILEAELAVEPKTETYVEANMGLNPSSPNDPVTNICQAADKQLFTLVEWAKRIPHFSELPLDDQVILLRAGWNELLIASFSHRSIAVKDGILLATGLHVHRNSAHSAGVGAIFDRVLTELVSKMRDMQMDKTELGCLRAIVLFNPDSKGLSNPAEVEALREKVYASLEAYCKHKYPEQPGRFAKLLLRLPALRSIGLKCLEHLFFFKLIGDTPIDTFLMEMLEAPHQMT
Method in brief: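 16 hr incubation of compound-treated RXR-alpha-UAS-bla HEK 293T cells (2% charcoal-stripped FBS, 37 C) preceded a 2 hr room-temperature LiveBLAzer FRET substrate step and blue/green fluorescence measurement.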

[14] = qHTS assay to identify small molecule antagonists of the estrogen related receptor (ERR) signaling pathway - cell viability counter screen (AID 1224818);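 also: series mostly up to about 46 µM; viability measured after 17.5 h of compound exposure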
Method in brief: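 In the same ERR cell assay, compound-treated wells (17.5 h, 37 C) were multiplexed with a fluorogenic viability reagent, CellTiter-Fluor, read after 30 min to flag cytotoxic substances.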

[15] = qHTS assay to identify small molecule agonists of the estrogen related receptor (ERR) signaling pathway (AID 1224820)
Method in brief: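 ERR reporter cells (NTP line) plated 2,000/well, incubated 6 h at 37 C/5% CO2, then pinned with compounds in DMSO and held 18 h at 37 C. One-Glo added; luminescence read after 30 min at room temperature.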

[16] = qHTS assay to identify small molecule agonists of the estrogen related receptor signaling pathway with the pleiotropic PPARgamma coactivator (PGC) (AID 1224823)
Method in brief: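 PGC/ERR reporter cells were seeded, rested 6 h at 37 C/5% CO2, then exposed to compounds in DMSO by pin transfer for 18 h at 37 C. Luciferase activity was read as luminescence after One-Glo reagent and 30 min at room temperature.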

Measured: Potency

CCCCCCCCc1ccc(O)cc1
inactive: [3] | [5]
active: [1] 49.3 µM | [2] 61.5 µM | [4] 22 µM | [6] 52.4 µM | [7] 61.5 µM

CCCCN(CCCC)C(=S)[S-].CCCCN(CCCC)C(=S)[S-].[Zn+2]
inactive: [1] | [2] | [9]
active: [3] 13.7 µM | [8] 4.36 µM | [7] 15.3 µM

COc1cc(C=O)cc2c1[C@H](COC(N)=O)[C@]1(OC(C)=O)ON2C[C@H]2[C@@H]1N2C(C)=O
inactive: [1] | [2] | [4] | [10] | [8] | [11] | [9]

CC(C)C1CCC(Cc2ccc(Cl)cc2)C1(O)Cn1cncn1 (centres undefined)
active: [1] 54.4 µM | [2] 60.5 µM | [3] 30.3 µM | [4] 48.5 µM | [8] 54.4 µM | [11] 60.5 µM | [5] 42.8 µM | [7] 53.9 µM
inactive: [9]

C[C@H]1O[C@@H](O[C@H]2[C@@H](O)C[C@H](O[C@H]3[C@@H](O)C[C@H](O[C@H]4CC[C@@]5(C)[C@H](CC[C@@H]6[C@@H]5CC[C@]5(C)[C@@H](C7=CC(=O)OC7)CC[C@]65O)C4)O[C@@H]3C)O[C@@H]2C)C[C@H](O)[C@@H]1O
active: [1] 0.124 µM | [3] 5.48 µM and 16.8 µM | [8] 0.0621 µM | [7] 43.5 nM and 75 nM
inactive: [2] | [11] | [9]

CCN(CC)c1c([N+](=O)[O-])cc(C(F)(F)F)c(N)c1[N+](=O)[O-]
active: [3] 27.3 µM
inactive: [1] | [2] | [11] | [9]

CC(C)CC(C)(c1ccc(O)cc1)c1ccc(O)cc1
active: [1] 49.1 µM | [3] 43.4 µM and 48.6 µM | [4] 43.8 µM | [8] 55.1 µM and 49 µM | [7] 48.7 µM
inactive: [11] | [5] | [12] | [9]

CCOP(=S)(OCC)OC(Cl)C(Cl)(Cl)Cl (centres undefined)
inactive: [1] | [3] | [4] | [13] | [8] | [11] | [5] | [7]

COP(=O)(OC)SCn1c(=O)oc2cc(Cl)cnc21
inactive: [1] | [2] | [3] | [4] | [8] | [11] | [9]

N#CSCSC#N
inactive: [9]
active: [1] 25.1 µM | [2] 15.7 µM and 4.28 µM | [3] 12.1 µM | [8] 17.8 µM and 17.2 µM | [11] 27.9 µM and 30.3 µM | [5] 24.9 µM | [7] 62.5 µM and 60.5 µM

CCOP(=O)(NC(C)C)Oc1ccc(SC)c(C)c1 (centres undefined)
active: [3] 9.69 µM
inactive: [1] | [2] | [8] | [11] | [14]

CN(C)c1ccc(N=Nc2ccccc2)cc1
inactive: [1] | [2] | [3] | [10] | [11] | [5]
active: [12] 97 nM | [7] 43.3 µM | [9] 0.252 µM

O=c1c(C2CC(c3ccc(-c4ccc(Br)cc4)cc3)Cc3ccccc32)c(O)sc2ccccc12 (centres undefined)
active: [3] 2.66 µM
inactive: [1] | [2] | [10] | [8] | [11] | [9]

O=c1ssc(Cl)c1Cl
active: [1] 27.5 µM | [2] 15.4 µM | [3] 17.2 µM | [11] 68.6 µM | [5] 61.1 µM | [9] 17.8 µM
inactive: [8]

COC(=O)N(C(=O)N1CO[C@@]2(C(=O)OC)Cc3cc(Cl)ccc3C2=N1)c1ccc(OC(F)(F)F)cc1
inactive: [1] | [2] | [4] | [8] | [11] | [7] | [9]

O=S(=O)(c1ccc(Cl)cc1)c1ccc(Cl)cc1
inactive: [1] | [2] | [4] | [8] | [11] | [14] | [15] | [6] | [16] | [9]

Oc1ccc(C(=C(Cl)Cl)c2ccc(O)cc2)cc1
inactive: [1] | [2] | [4] | [10] | [11] | [5] | [9]

CCN(CC)C(=S)[S-].CCN(CC)C(=S)[S-].[Zn+2]
active: [1] 12.2 µM | [2] 5.4 µM | [3] 0.856 µM | [4] 12.2 µM | [8] 1.72 µM | [11] 30.4 µM | [7] 3.41 µM | [9] 35.3 µM

S=C=Nc1cccc2ccccc12
inactive: [2] | [11] | [5] | [9]
active: [1] 21.7 µM | [4] 24.3 µM | [7] 67.9 µM

Cc1c(Cl)c(=O)oc2cc(OP(=O)(OCCCl)OCCCl)ccc12
inactive: [1] | [2] | [3] | [10] | [13] | [8] | [11] | [5] | [12] | [7] | [9]

CCOCn1c(-c2ccc(Cl)cc2)c(C#N)c(Br)c1C(F)(F)F
inactive: [1] | [4] | [11] | [9]
active: [2] 9.69 µM | [3] 0.686 µM | [8] 19.5 µM | [5] 3.06 µM | [7] 4.86 µM

CC(C)CC(C)Nc1ccc(Nc2ccccc2)cc1 (centres undefined)
active: [1] 54 µM | [2] 67.4 µM | [3] 47.7 µM | [8] 54 µM | [7] 60.1 µM | [9] 39.3 µM
inactive: [5] | [12]
